# Assay outcomes deposited in PubChem BioAssay by several laboratories.
# UBC13 inh: UBC13 polyubiquitin chain formation inhibitors, primary screen, biochemical, TR-FRET, uHTS; Ubiquitin-conjugating enzyme E2 N (Homo sapiens), P61088; inhibition, % at 20 µM; actives 0.47% (n = 330,000); in the data active = inhibition above about 45%, passing the limit was not always enough
# Target sequence (P61088 whole entry, looked up): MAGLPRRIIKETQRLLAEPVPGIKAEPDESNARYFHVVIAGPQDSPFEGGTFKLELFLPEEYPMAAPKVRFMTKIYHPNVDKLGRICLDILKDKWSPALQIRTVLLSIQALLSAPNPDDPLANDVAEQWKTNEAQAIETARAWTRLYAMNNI
# ATG4B inh: ATG4B protease inhibitors, primary screen, biochemical, fluorescence, uHTS. AID 504462, 2011. actives 0.51% (n = 340,000). Cysteine protease ATG4B (Homo sapiens), Q9Y4P1. ATG4B cleavage of LC3-PLA2, NBD-HPC fluorescence, 1 h. inhibition, % at 8.33 µM; in the data active = inhibition above about 40%
# Target sequence (Q9Y4P1 whole entry, looked up): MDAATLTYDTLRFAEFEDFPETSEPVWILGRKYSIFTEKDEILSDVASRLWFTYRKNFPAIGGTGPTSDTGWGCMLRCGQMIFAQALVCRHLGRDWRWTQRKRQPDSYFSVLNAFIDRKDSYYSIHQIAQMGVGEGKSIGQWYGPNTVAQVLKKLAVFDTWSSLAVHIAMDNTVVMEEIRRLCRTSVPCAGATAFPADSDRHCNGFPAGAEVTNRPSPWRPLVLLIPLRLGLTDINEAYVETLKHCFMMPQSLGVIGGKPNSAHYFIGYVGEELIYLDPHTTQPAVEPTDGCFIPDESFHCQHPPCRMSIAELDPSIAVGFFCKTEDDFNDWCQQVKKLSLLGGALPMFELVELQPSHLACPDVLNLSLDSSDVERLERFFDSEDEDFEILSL
# MEKK2 mut-MEK5: MEK5 binding signal on mutant MEKK2 PB1, primary screen, biochemical, multiplex bead flow cytometry, Alexa488-MEK5. percent response, % at 10 µM. Alexa488-MEK5 binding to MEKK2 mutant. actives 0.35% (n = 290,000); in the data active = percent response above about 24%, passing the limit was not always enough
# MEKK2 WT-MEK5: modulators of MEK5 binding to wildtype MEKK2, primary screen, biochemical, multiplex bead flow cytometry, Alexa488-MEK5. Mitogen-activated protein kinase kinase kinase 2 (Homo sapiens), Q9Y2U5. Alexa488-MEK5 binding to MEKK2 WT; actives lie on both sides. binding response (% of control), % at 10 µM. actives 1.1% (n = 290,000). AID 1531, 2009; in the data active = binding response below about 67% or above about 130%
# PREPL inhibitor: PREPL enzyme inhibitors, primary screen, biochemical, fluorescence polarization | actives 0.68% (n = 320,000) | Prolyl endopeptidase-like (Homo sapiens), Q4J6C6 | inhibition, % at 5.96 µM | recombinant PREPL, fluorescence polarization activity-based probe; in the data active = inhibition above about 43%
# MEKK3 PB1 HTS: modulators of MEKK3-MEK5 PB1 binding, primary screen, biochemical, wildtype MEKK3, multiplex bead flow cytometry, Alexa488-MEK5; AID 1529, 2009; binding response (% of control), % at 10 µM; Mitogen-activated protein kinase kinase kinase 3 (Homo sapiens), Q99759; actives 1.4% (n = 290,000); bead-based flow cytometry, Alexa488-MEK5 binding to MEKK3; actives lie on both sides; 0 = blocked by unlabeled MEK5, 100 = vehicle;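 active = binding response more than 3 SD above or below the average of its plate-row segment, actives on both sides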;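 also: Alexa488 bead fluorescence after subtracting the streptavidin-only scavenger bead signal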
# MEKK2wt confirm: modulators of MEK5 binding to wildtype MEKK2, confirmation, biochemical, single concentration, multiplex bead flow cytometry | shares compounds with MEKK3 PB1 HTS | Alexa488-MEK5 binding to MEKK2 WT; actives lie on both sides | binding response (% of control), % at 10 µM | actives 2.4% (n = 5,900); in the data active = binding response below about 16% or above about 210%; inactive = in between
# MEKK2mut confirm: mutant MEKK2 PB1-MEK5 binding signal retest – biochemical, single concentration, multiplex bead flow cytometry, confirmation; shares compounds with MEKK3 PB1 HTS; Alexa488-MEK5 binding to MEKK2 mutant; percent response, % at 10 µM; actives 2% (n = 5,900); AID 1893, 2009; in the data active = percent response mostly above about 71%, no sharp cut-off; inactive = mostly below about 38%;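 also: higher means compound restores mutant binding toward wildtype level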
# MEKK3 confirm: MEKK3 wild-type PB1 binding to MEK5, inhibitors, confirmation, biochemical, bead multiplex flow cytometry, single concentration, wildtype. shares compounds with MEKK3 PB1 HTS. Alexa488-MEK5 binding to MEKK3; stronger effect = lower value. binding response (% of control), % at 10 µM. actives 1.8% (n = 5,900);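 active = binding response below 72% of control, or above a set upper limit, though filed actives all read lower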
# A number is an active result; – = inactive; ? = inconclusive; · = no result shown; [ ] = dose if it differs, or a comment. Shown are actives, neighbours in structure and some others; about 3.1% of the full set was active somewhere.
SMILES,UBC13 inh,ATG4B inh,MEKK2 mut-MEK5,MEKK2 WT-MEK5,PREPL inhibitor,MEKK3 PB1 HTS,others
Cc1nc2c(oc3ccc(Cl)cc32)c(=O)[nH]1,–,–,–,–,–,49.0[inhibitor],MEKK2wt confirm=–;MEKK2mut confirm=–;MEKK3 confirm=–
O=C(NCCNC(=O)c1ccccn1)c1ccc(-c2ccccc2)cc1,–,–,–,–,–,–,
COC(=O)CCC(=O)OC1(C)C(=O)C2=CN(CCCOC(C)C)C(c3ccc(OC)cc3)=CC2=C(Br)C1=O (stereo unspecified),–,–,–,-8.0[inhibitor],–,–,MEKK2wt confirm=–;MEKK2mut confirm=–;MEKK3 confirm=–
CCOC(=O)C1=C(CS(=O)(=O)c2ccccc2)NC(=O)NC1c1ccccc1OC (stereo unspecified),–,–,–,–,–,–,
COc1cc2nc(N(CCCN(C)C)C(=O)c3ccc(S(=O)(=O)N(C)C4CCCCC4)cc3)sc2cc1OC,–,–,·,·,–,·,
CCOc1ccc(C2=C/C(=C/c3cccnc3)C(=O)O2)cc1,–,–,–,–,–,82[inhibitor],MEKK2wt confirm=–;MEKK2mut confirm=–;MEKK3 confirm=59
O=C(COC(=O)c1ccc(S(=O)(=O)N2CCOCC2)cc1)NC1CCCCCCC1,–,–,–,–,–,–,
COc1cccc(-c2csc(NC3OC(=O)c4c3ccc(OC)c4OC)n2)c1 (stereo unspecified),–,–,–,–,–,–,
C=CCOc1ccc(/C=C/C(=O)OCC(=O)N2CCC(c3ccccc3)=N2)cc1,–,–,·,·,–,·,
CCOC(=O)Cc1csc(N/N=C\c2cccc(Br)c2)n1,–,–,·,·,–,·,
CCOc1ncccc1C(=O)OCC(=O)c1ccc(C)c(C)c1,–,–,–,–,–,–,
CCOC(=O)c1ccc(NC(=O)CSc2nnc(C3CCCCC3)n2C)cc1,–,–,–,–,–,126,MEKK2wt confirm=–;MEKK2mut confirm=–;MEKK3 confirm=–
CN(C)CCNc1oc(COc2ccc(-c3ccccc3)cc2)nc1C#N,–,–,–,150,–,–,MEKK2wt confirm=–;MEKK2mut confirm=–;MEKK3 confirm=–
CC(=O)NC(Cc1ccccc1C)C(=O)NC1CCN(C(=O)c2ccc(C)cc2)CC1 (stereo unspecified),–,–,–,–,–,–,
O=C(NCC1CCN(Cc2ccc(F)cc2)CC1)Nc1cc(F)ccc1F,–,–,–,–,–,–,
CCOC(=O)c1c2ccccc2[n+]([O-])n1CCO,–,–,·,·,–,·,
COc1ccc(C(=O)C[n+]2ccc(N(C)C)cc2)cc1,–,–,–,–,–,135,MEKK2wt confirm=–;MEKK2mut confirm=–;MEKK3 confirm=–
O=C(CN1CCCc2ccccc21)NCCc1ccc(F)cc1,–,–,–,–,–,45[inhibitor],MEKK2wt confirm=–;MEKK2mut confirm=–;MEKK3 confirm=–
COc1ccc2[nH]c(C)c(CCNC(=S)Nc3ccc(F)cc3)c2c1,–,–,–,–,–,–,
Cc1cccc2cncc(OCc3nnc(SC(F)F)n3C)c12,–,–,–,–,–,73[inhibitor],MEKK2wt confirm=–;MEKK2mut confirm=–;MEKK3 confirm=–
CC(C(=O)N1CCc2ccccc21)N1CCN(S(=O)(=O)c2cccc(C(F)(F)F)c2)CC1 (stereo unspecified),–,–,·,·,–,·,
Cc1ccc(NC(=O)c2ccc(C(C)(C)C)cc2)cc1[N+](=O)[O-],–,–,–,–,–,–,
Cc1cc(C(=O)OC(C(=O)Nc2ccc(C)c(Cl)c2)c2ccccc2)c(C)o1 (stereo unspecified),·,–,–,147,–,–,MEKK2wt confirm=–;MEKK2mut confirm=–;MEKK3 confirm=–
O=c1cc(CN2CCCCC2)nc(C2CC2)[nH]1,–,–,–,–,–,–,
Cc1cc(C(=O)Nc2ccc(C#N)cc2)on1,–,–,–,8.0[inhibitor],·,4.0[inhibitor],MEKK2wt confirm=–;MEKK2mut confirm=–;MEKK3 confirm=–
SMILES,UBC13 inh,ATG4B inh,MEKK2 mut-MEK5,MEKK2 WT-MEK5,PREPL inhibitor,MEKK3 PB1 HTS,others
CC(C)N(Cc1ccccc1)C(=O)COC(=O)CCC(=O)c1ccc(F)cc1,–,–,·,·,–,·,
COc1ccc(C2C3=C(CC(C)(C)CC3=O)Oc3ncn(Cc4ccco4)c(=N)c32)cc1 (stereo unspecified),–,–,–,-1.0[inhibitor],–,2.0[inhibitor],MEKK2wt confirm=–;MEKK2mut confirm=–;MEKK3 confirm=–
CN1CCN(c2ccccc2NC(=O)c2ccc(-c3ccc(Br)cc3)o2)CC1,–,–,–,–,–,–,
O=C(O)C(Cc1ccccc1)N=C(NS(=O)(=O)c1ccccc1)c1ccccc1 (stereo unspecified),–,–,·,·,–,·,
Oc1cccc(NC(=S)N=Nc2c(O)[nH]c3ccccc23)c1,?,–,–,–,–,–,
NC(=O)c1c(NC(=O)Cn2cc([N+](=O)[O-])cn2)sc2c1CCCC2,–,–,270,·,–,–,MEKK2wt confirm=–;MEKK2mut confirm=–;MEKK3 confirm=–
Cc1ccc(-c2nc(N)sc2CC(=O)OCC(=O)NC2CCCC(C)C2C)cc1 (stereo unspecified),–,–,–,–,–,–,
O=C1NC(=S)SC1=Cc1cccs1,·,–,·,·,·,·,
NCCNC(=O)c1c(NC(=O)c2ccccc2)sc2c1CCCC2,–,–,30,149,–,–,MEKK2wt confirm=–;MEKK2mut confirm=–;MEKK3 confirm=–
CCCOCCOC(=O)C1=C(C)NC(=O)NC1c1cc(Cl)c(O)c(OC)c1 (stereo unspecified),–,–,–,-2.0[inhibitor],–,1.0[inhibitor],MEKK2wt confirm=–;MEKK2mut confirm=–;MEKK3 confirm=–
O=C(CSc1nc(-c2ccccc2)c(-c2ccccc2)[nH]1)NCC1CCCO1 (stereo unspecified),–,–,–,54[inhibitor],–,–,MEKK2wt confirm=–;MEKK2mut confirm=–;MEKK3 confirm=–
COc1ccc2oc(=O)c(C(=O)OCc3ccccc3)cc2c1,–,–,–,–,–,–,
CCCCCc1cc(=O)oc2c(C(CCN3CCCC(C)C3)c3ccc4c(c3)OCO4)c(OC)cc(OC)c12 (stereo unspecified),–,–,74,302,–,122,MEKK2wt confirm=270;MEKK2mut confirm=109;MEKK3 confirm=–
CC(Cc1c[nH]c2ccccc12)NC(N)=O (stereo unspecified),–,–,–,–,–,129.0,MEKK2wt confirm=–;MEKK2mut confirm=–;MEKK3 confirm=–
COc1ccccc1Nc1nc(-c2sc(N)nc2C)cs1,–,–,–,–,–,–,
O=C(NCCC1=CCCCC1)c1cc(COc2ccc(F)cc2Cl)on1,–,–,–,–,–,–,
c1coc(C2Nc3cccc4cccc(c34)N2)c1,–,·,–,–,43.4,–,
O=C(Cn1cccn1)N1CCCC(N2CCN(c3ccccc3F)CC2)C1 (stereo unspecified),–,–,–,–,–,–,
COc1ccc(-c2cccc(NC(=O)c3ccc4c(c3)OCO4)c2)nn1,–,–,·,·,–,·,
O=C(NNC(=S)Nc1cccc(C(F)(F)F)c1)c1ccc(Cl)cc1Cl,–,–,–,–,–,162,MEKK2wt confirm=–;MEKK2mut confirm=–;MEKK3 confirm=–
